Potency and outcome data for nine compounds are collected here from PubChem BioAssay (Tox21).

Assay [1] in a line: qHTS assay to identify small molecule agonists of the sonic hedgehog signaling (Shh) pathway (AID 1259368; calls by dose curve; also: series mostly up to about 92 µM; nearly all actives have a fitted effect of over 15% in size). The method, boiled down:
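NIH/3T3-derived 3T3Gli1-Luc cells carrying a stably integrated Gli1 response element–firefly luciferase reporter were plated, left 4 hr at 37 C, then given compounds in DMSO for 24 hr. Luminescence was read 30 min after adding luciferase reagent.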

Assay [2] in a line: qHTS assay to identify small molecule antagonists of the sonic hedgehog signaling (Shh) pathway (AID 1259369; calls by dose curve; also: nearly all actives have a fitted effect of over 45% in size; also: potency is read from the fitted curve at half-maximal effect). The method, boiled down:
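NIH/3T3-derived 3T3Gli1-Luc cells with stably integrated Gli1-Luc reporter were preincubated 4hr at 37 C, then given compounds in DMSO plus Shh conditioned medium and incubated 24hr. Firefly luciferase luminescence read after 30min reagent at room temperature.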
For orientation: In qHTS, concentration-response curves come from the screen itself.

Assay [3] addresses Estrogen receptor beta (Homo sapiens) (UniProt Q92731). The assay can be described thus: qHTS assay to identify small molecule agonists of the estrogen receptor beta (ER-beta) signaling pathway (AID 1259377; active = well fitted activation curve with a large enough effect in the signal ratio in the repeat runs, not every such curve was filed as active; the % refers to the signal ratio). In a few lines: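 qHTS in ER-beta-UAS-bla HEK293T cells: 6 hr settling, then 16 hr compound at 37C, then LiveBLAzer substrate 2 h at RT before fluorescence reading.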
Assay [4] shares this target. Description: qHTS assay to identify small molecule antagonists of the estrogen receptor beta (ER-beta) signaling pathway (AID 1259378; active = well fitted inhibition curve with a large enough effect in the signal ratio in the repeat runs, not every such curve was filed as active; the % refers to the signal ratio; also: potency is read from the fitted curve at half-maximal effect). In a few lines: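 ER-beta-UAS-bla HEK293T (GripTite) cells in 2% charcoal-stripped FBS medium were preincubated 6 hr at 37C, dosed with compound, then stimulated with 1 nM E2 (final) for 16 hr; beta-lactamase reporter read by B/G FRET fluorescence after 2 hr substrate loading.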

Assay [5] in a line: qHTS assay to identify small molecule agonists of the androgen receptor (AR) signaling pathway in the presence of an antagonist - cell viability counter screen (AID 1259379). Also: series mostly up to about 92 µM; nearly all actives have a fitted effect of over 25% in size. The method, boiled down: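 MDA-kb2 human breast carcinoma cells (stable MMTV-luciferase, AR/GR responsive) were seeded 3,000 cells/well, pre-incubated 5 hr at 37C without CO2, then given 3.0uM nilutamide and compounds at 15 concentrations for 16 hr. Viability was read by CellTiter-Fluor fluorescence.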

Assay [6] in a line: qHTS assay to identify small molecule agonists or antagonists of the thyroid stimulating hormone receptor (TSHR) signaling pathway - wild type cell line counter screen (AID 1259384; calls by dose curve). The method, boiled down:
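Wild-type HEK293 cells were plated 18 h at 37 C/5% CO2, pin-dosed with compound plus Ro20-1724 medium, held 30 min at room temperature, then given cAMP-d2 and anti-cAMP-cryptate; fluorescence was read after 1 h. Fifteen concentrations, triplicate.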

Assay [7] addresses Thyrotropin receptor (Homo sapiens) (UniProt P16473). Description: qHTS assay to identify small molecule antagonists of the thyroid stimulating hormone receptor (TSHR) signaling pathway (AID 1259385; calls by dose curve; also: nearly all actives have a fitted effect of over 20% in size). In a few lines: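 TSHR-HEK293 cells were plated and held 18 h at 37C/5% CO2, then given compound plus Ro20-1724 and stimulated with TSH at 1.5 ng/mL final. After 30 min at room temperature, cAMP was detected with cAMP-d2/anti-cAMP-cryptate (1 h) by fluorescence.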

A short description of assay [8]: qHTS assay to identify small molecule agonists of the estrogen receptor alpha (ER-alpha) signaling pathway in the presence of an antagonist - cell viability counter screen (AID 1259386).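 Also: cells exposed to compounds for 22 h at 37 °C before the viability read; nearly all actives have a fitted effect of over 30% in size.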 Also: potency is read from the fitted curve at half-maximal effect. The method, boiled down: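 VM7Luc4E2 cells (endogenous full-length ER-alpha, 4×ERE-luciferase) were held 5 days in phenol red-free medium with 10% charcoal-stripped FBS, plated, then given 10.0nM ICI-182,780 and compounds at 15 concentrations for 22hr at 37C; viability read by CellTiter-Fluor fluorescence.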

The target in assay [9] is Progesterone receptor (Homo sapiens) (UniProt P06401). The assay can be described thus: qHTS assay to identify small molecule agonists of the progesterone receptor (PR) signaling pathway (AID 1346784; calls by dose curve; also: nearly all actives have a fitted effect of over 30% in size). The method, boiled down:
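Fluorescence from LiveBLAzer B/G FRET substrate cleavage (2 hr, RT) reported PR activation in PR-UAS-bla HEK 293T cells treated 16 hr at 37C/5% CO2 with compounds; medium contained 2% charcoal-stripped FBS.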

Assay [10] has the same target. The assay can be described thus: qHTS assay to identify small molecule antagonists of the progesterone receptor (PR) signaling pathway (AID 1346795; active = well fitted inhibition curve with a large enough effect in the signal ratio in the repeat runs, not every such curve was filed as active; the % refers to the signal ratio). In a few lines: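 Fluorescence intensity measured 2 hr after adding beta-lactamase FRET substrate to PR-UAS-bla HEK293T cells that had been co-treated 16 hr with compound and 1 nM R5020 (final concentration) in 2% charcoal-stripped FBS.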

Assay [11] can be described thus: qHTS assay to identify small molecule antagonists of the progesterone receptor (PR) signaling pathway - cell viability counter screen (AID 1346798). Also: series mostly up to about 92 µM; nearly all actives have a fitted effect of over 50% in size. The method, boiled down:
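CellTiter-Glo luminescence; PR-UAS-bla HEK293T, 3,000 cells/well; compound + R5020, 16 hr, 37C/5% CO2; 30 min RT before read.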

A short description of assay [12]: qHTS assay to identify small molecule agonists of the progesterone receptor (PR) signaling pathway - cell viability counter screen (AID 1346799; calls by dose curve; also: nearly all actives have a fitted effect of over 45% in size). In a few lines: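 In parallel with the beta-lactamase readout, cytotoxicity toward PR-UAS-bla HEK293T cells was measured by CellTiter-Glo luminescence following 16 hr compound incubation in 2% charcoal-stripped FBS medium.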

The nature of assay [13]: qHTS assay to identify small molecule antagonists of the TGF-beta/Smad signaling pathway - cell viability counter screen (AID 1346824). Also: nearly all actives have a fitted effect of over 50% in size. The method, boiled down: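 SBE-bla HEK 293T cells were plated overnight at 37 C, then given compounds in DMSO plus TGF-beta1 (added as 0.25 ng/mL solution) for 5 hr. After the bla read, CellTiter-Glo was added to the same wells and luminescence read after 30 min at room temperature.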

Assay [14] in a line: qHTS assay to identify small molecule agonists of the TGF-beta/Smad signaling pathway - cell viability counter screen (AID 1346829). Also: top concentration of the series differs between compounds; nearly all actives have a fitted effect of over 45% in size. In a few lines: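 HEK 293T SBE-bla line, 5 hr compound exposure at 37 C, multiplexed CellTiter-Glo viability read by luminescence.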
Assay [15] can be described thus: qHTS assay to identify small molecule agonists of the TGF-beta/Smad signaling pathway (AID 1346859; active = well fitted activation curve with a large enough effect in the signal ratio in the repeat runs, not every such curve was filed as active; the % refers to the signal ratio; also: series mostly up to about 77 µM). In a few lines: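 After overnight seeding, SBE-bla HEK 293T cells are dosed with compounds in DMSO and kept 5 hr at 37 C, 5% CO2. LiveBLAzer-type FRET substrate is then applied for 2 hr at room temperature.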
The target in assay [16] is Thyrotropin-releasing hormone receptor (Homo sapiens) (UniProt P34981). Description: qHTS assay to identify small molecule antagonists of the thyrotropin-releasing hormone receptor (TRHR) signaling pathway (AID 1346877; active = well fitted inhibition curve with a large enough effect in the repeat runs, not every such curve was filed as active; also: series mostly up to about 51 µM). In a few lines: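 TRHR-expressing HEK293 cells were seeded, cultured 18 h at 37 °C, then loaded with calcium dye for 2 h. Compounds were pre-incubated 5 min at room temperature before 1 nM TRH (final) was added, and kinetic fluorescence was recorded for 3 min.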

A short description of assay [17]: qHTS assay to identify small molecule antagonists of the estrogen receptor beta (ER-beta) signaling pathway - cell viability counter screen (AID 1259382). Also: series mostly up to about 92 µM; nearly all actives have a fitted effect of over 55% in size. The method, boiled down: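 ER-beta-UAS-bla HEK293T cells (2,000/well, 2% charcoal-stripped FBS) were pre-incubated 6 hr at 37C, then given compound plus 1nM final 17-beta-estradiol for 16 hr. Viability was read in the same wells by CellTiter-Glo luminescence after 30 min at room temperature.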

A short description of assay [18]: qHTS assay to identify small molecule agonists of the estrogen receptor beta (ER-beta) signaling pathway - cell viability counter screen (AID 1259380). Also: nearly all actives have a fitted effect of over 30% in size. In a few lines:
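ER-beta-UAS-bla HEK293T cells in medium with 2% charcoal-stripped FBS were preincubated 6 hr at 37C, dosed with compound in DMSO for 16 hr, then after the bla read, CellTiter-Glo was added for 30 min at room temperature; luminescence recorded.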

The target in assay [19] is Androgen receptor (Homo sapiens) (UniProt P10275). Description: qHTS assay to identify small molecule agonists of the androgen receptor (AR) signaling pathway in the presence of an antagonist (AID 1259381; calls by dose curve; also: nearly all actives have a fitted effect of over 15% in size). The method, boiled down:
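MDA-kb2 human breast carcinoma cells carrying an MMTV-luciferase reporter (AR- and GR-responsive) were treated with compounds at 15 concentrations plus 3.0uM final nilutamide for 16hr at 37C without CO2; luminescence was read after ONE-Glo addition.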

Assay [20] has as its target Estrogen receptor (Homo sapiens) (UniProt P03372). The assay can be described thus: qHTS assay to identify small molecule agonists of the estrogen receptor alpha (ER-alpha) signaling pathway in the presence of an antagonist (AID 1259383; calls by dose curve; also: top concentration of the series differs between compounds; nearly all actives have a fitted effect of over 15% in size). In a few lines: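 VM7Luc4E2 cells (endogenous full-length ER-alpha, 4×ERE-luciferase) were precultured 5 days in phenol red-free medium with 10% charcoal-stripped FBS, given 10.0nM ICI-182,780 (final), then treated with compounds at 15 concentrations for 22hr at 37C; luminescence read with ONE-Glo.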

Where “and” joins values, the source holds several entries; their conditions need not be identical. Equal values may be shown once. Results filed as inconclusive are left out. Some structures have more than one record in an assay (separate samples or runs), and their calls can disagree. Calls of active or inactive are those of the source. Unless noted, calls follow the shape of the dose curve; as a rule, active = well fitted curve in the direction sought with a large enough effect in the repeat runs; inconclusive = weak or mixed curves; inactive = no such curve, though single readings can be large; an effect the other way counts as inactive or inconclusive.

Chain of Thyrotropin-releasing hormone receptor (Homo sapiens) (P34981 whole entry, looked up): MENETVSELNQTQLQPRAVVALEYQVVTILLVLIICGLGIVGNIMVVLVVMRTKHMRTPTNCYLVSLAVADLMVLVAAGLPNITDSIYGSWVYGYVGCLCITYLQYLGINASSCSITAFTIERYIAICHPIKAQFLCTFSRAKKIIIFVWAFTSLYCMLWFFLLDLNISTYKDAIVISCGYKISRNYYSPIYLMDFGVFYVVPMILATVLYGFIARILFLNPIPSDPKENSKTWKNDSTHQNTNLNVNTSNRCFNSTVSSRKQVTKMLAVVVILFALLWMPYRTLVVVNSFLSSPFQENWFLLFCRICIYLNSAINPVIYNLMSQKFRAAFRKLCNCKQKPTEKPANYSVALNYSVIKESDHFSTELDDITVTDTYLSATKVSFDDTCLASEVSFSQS
Chain of Progesterone receptor (Homo sapiens) (P06401 whole entry, looked up): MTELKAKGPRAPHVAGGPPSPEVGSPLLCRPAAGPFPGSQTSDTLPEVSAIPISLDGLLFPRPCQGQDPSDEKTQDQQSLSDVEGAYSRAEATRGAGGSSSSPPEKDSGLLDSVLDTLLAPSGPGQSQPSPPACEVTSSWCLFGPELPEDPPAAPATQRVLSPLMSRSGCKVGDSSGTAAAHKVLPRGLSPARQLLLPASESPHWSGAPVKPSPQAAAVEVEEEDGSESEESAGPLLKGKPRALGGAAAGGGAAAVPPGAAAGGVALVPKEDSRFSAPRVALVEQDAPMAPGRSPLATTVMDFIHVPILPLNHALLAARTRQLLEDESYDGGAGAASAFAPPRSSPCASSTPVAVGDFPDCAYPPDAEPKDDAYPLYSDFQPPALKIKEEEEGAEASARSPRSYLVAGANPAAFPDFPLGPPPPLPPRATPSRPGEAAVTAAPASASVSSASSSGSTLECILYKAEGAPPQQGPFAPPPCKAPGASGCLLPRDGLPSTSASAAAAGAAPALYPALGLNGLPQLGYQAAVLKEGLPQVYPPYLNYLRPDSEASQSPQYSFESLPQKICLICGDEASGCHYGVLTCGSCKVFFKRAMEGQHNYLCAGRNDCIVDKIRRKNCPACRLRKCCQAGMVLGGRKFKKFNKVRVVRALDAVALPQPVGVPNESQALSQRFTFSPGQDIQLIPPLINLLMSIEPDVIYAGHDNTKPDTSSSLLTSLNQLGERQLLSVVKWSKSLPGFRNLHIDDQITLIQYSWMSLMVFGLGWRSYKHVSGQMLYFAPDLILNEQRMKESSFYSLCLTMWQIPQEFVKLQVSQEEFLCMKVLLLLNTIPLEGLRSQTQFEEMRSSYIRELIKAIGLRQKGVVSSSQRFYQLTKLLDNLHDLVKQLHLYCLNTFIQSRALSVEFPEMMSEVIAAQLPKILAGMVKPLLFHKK
Chain of Estrogen receptor beta (Homo sapiens) (Q92731 whole entry, looked up): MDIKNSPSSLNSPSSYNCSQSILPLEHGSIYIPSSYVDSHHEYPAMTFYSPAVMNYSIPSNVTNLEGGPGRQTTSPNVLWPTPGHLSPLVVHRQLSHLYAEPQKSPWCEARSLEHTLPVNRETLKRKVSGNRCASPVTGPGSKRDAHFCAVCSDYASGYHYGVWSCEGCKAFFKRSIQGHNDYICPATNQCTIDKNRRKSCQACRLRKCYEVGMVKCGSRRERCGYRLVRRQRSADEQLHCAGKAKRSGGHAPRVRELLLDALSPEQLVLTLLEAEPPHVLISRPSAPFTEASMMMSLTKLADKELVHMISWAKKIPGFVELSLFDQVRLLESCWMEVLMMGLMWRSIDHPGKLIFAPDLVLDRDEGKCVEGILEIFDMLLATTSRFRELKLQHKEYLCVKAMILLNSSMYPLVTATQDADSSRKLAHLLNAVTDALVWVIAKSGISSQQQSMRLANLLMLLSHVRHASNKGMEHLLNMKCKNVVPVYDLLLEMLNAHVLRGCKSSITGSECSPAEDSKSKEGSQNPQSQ
Chain of Thyrotropin receptor (Homo sapiens) (P16473 whole entry, looked up): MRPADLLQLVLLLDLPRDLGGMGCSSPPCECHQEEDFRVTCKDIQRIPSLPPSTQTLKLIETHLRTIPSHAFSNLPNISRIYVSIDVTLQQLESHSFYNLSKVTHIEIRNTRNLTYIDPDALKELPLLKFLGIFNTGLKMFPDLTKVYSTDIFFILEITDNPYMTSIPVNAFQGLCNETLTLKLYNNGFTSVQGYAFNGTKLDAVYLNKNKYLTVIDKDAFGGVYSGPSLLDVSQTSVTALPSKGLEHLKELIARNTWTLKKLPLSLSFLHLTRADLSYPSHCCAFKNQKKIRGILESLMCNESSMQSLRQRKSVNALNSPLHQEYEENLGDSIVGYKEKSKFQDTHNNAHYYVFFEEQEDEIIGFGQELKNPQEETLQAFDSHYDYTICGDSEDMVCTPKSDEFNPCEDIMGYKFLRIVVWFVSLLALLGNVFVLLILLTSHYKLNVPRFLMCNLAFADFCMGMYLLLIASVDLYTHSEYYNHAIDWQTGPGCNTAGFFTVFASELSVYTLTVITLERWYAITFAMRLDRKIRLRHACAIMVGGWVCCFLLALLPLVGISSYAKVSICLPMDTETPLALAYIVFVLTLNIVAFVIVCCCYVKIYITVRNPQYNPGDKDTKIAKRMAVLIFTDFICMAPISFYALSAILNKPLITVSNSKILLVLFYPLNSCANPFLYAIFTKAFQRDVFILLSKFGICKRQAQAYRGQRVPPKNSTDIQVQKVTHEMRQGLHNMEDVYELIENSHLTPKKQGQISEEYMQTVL
Chain of Estrogen receptor (Homo sapiens) (P03372 whole entry, looked up): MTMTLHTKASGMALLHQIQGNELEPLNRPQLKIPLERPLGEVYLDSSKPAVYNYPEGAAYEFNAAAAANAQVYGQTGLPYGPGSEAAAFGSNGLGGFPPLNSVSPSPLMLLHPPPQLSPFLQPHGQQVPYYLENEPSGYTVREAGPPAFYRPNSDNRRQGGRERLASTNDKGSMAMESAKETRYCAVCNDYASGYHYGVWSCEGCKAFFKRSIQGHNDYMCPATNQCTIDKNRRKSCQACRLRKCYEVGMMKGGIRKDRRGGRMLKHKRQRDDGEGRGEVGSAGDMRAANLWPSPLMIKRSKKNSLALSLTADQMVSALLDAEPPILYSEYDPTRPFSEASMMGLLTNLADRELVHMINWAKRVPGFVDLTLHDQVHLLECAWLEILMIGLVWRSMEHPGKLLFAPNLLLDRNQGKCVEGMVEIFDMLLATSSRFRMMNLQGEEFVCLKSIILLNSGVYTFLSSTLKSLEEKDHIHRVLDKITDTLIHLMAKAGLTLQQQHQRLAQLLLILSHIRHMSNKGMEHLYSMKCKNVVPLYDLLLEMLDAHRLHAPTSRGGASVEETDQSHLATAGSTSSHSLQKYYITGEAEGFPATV
Chain of Androgen receptor (Homo sapiens) (P10275 whole entry, looked up): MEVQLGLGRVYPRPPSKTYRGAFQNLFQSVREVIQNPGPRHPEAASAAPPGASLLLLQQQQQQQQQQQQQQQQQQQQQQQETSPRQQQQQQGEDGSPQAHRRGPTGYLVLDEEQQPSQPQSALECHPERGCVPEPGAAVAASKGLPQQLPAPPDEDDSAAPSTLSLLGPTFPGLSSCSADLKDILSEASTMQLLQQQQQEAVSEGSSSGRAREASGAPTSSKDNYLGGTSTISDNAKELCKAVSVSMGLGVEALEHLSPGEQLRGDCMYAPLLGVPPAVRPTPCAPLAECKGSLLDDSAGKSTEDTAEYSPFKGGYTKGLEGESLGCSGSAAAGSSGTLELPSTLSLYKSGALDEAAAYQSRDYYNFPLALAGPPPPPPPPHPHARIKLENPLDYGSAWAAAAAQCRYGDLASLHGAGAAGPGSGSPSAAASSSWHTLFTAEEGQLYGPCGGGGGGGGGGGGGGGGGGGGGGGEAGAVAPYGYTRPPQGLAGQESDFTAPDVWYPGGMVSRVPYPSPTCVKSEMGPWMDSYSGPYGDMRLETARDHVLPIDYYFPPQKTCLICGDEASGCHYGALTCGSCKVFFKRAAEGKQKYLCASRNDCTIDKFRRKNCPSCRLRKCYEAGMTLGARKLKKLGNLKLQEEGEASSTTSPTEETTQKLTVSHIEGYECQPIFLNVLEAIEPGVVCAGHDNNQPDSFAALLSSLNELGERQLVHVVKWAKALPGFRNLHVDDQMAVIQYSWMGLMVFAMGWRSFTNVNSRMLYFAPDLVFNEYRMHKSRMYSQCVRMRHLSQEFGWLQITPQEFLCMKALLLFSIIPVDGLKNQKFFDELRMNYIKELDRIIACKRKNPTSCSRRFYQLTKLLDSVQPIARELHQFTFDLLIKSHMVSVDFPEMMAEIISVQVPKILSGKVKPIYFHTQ

Consider `O=C(O)c1ccccc1C(=O)Nc1cccc2ccccc12`, for which the Potency result in [1], in [2], in assay [3], in [4], in [5] and in assay [7] was “inactive” each time. Further, the Potency entry in assay [8], in assay [9], in assay [10], in assay [11], in assay [12] and in assay [13] was “inactive” in each case. Also, the Potency result in [14] and in assay [16] was “inactive” each time. In addition, the call in assay [6] and in [15] was inactive.

For `O=C(O)C(F)(F)C(F)(F)C(F)(F)C(F)(F)C(F)(F)C(F)(F)C(F)(F)C(F)(F)C(F)(F)C(F)(F)F`, the Potency result in assay [1], in assay [2], in assay [3], in [4], in assay [17] and in assay [8] was “inactive” throughout. For the same compound, the Potency entry in [10], in assay [11], in assay [13], in assay [14] and in assay [16] was “inactive” in each case. Besides, the result in [15] was inactive.

In the case of `Cc1ccccc1CCl`, the Potency result in assay [1], in [2], in assay [3], in assay [4], in [18] and in [17] was “inactive” each time. For the same compound, the Potency result in assay [8], in assay [9], in assay [10], in assay [11], in assay [12] and in assay [13] was “inactive” throughout. Moreover, the Potency entry in assay [14] and in [16] was “inactive” throughout. The outcome in assay [15] was inactive.

Take `O=C1c2ccccc2C(=O)C1C(=O)C(c1ccccc1)c1ccccc1`: the Potency result in assay [1], in assay [2], in assay [3], in [5], in [18] and in assay [17] was “inactive” each time. Also, the Potency entry in assay [7], in [8], in assay [9], in assay [12], in assay [13] and in [14] was “inactive” throughout. Besides, in assay [16], the Potency entry is “inactive”. For the same compound, the Potency in assay [4] was 23.7 µM (active). For the same compound, the result in [6] and in assay [15] was inactive.

Take `COC(=O)C(Br)CBr` (configuration not stated): the Potency entry in [1], in [2], in assay [3], in assay [4], in assay [5] and in assay [18] was “inactive” throughout. Besides, the Potency entry in assay [17], in [8], in assay [9], in assay [10], in [12] and in [13] was “inactive” each time. The Potency entry in assay [14] and in assay [16] was “inactive” throughout. Further, the compound was called inactive in assay [15].

Turning to `Nc1ccc([N+](=O)[O-])cc1[N+](=O)[O-]`, the Potency entry in [1], in [2], in assay [3], in assay [4], in [18] and in assay [19] was “inactive” each time. Also, the Potency entry in [17], in assay [7], in assay [9], in assay [11], in assay [12] and in assay [13] was “inactive” in each case. Moreover, the Potency entry in assay [14] and in assay [16] was “inactive” in each case. Further, the compound was called inactive in [6] and in assay [15]. Further, the Potency in [8] was 53.1 µM (active).

For the compound `CC(=O)[C@H]1CC[C@H]2[C@@H]3CC[C@H]4C[C@](C)(O)CC[C@]4(C)[C@H]3CC[C@]12C`, the Potency entry in [1], in assay [2], in [3], in [18], in assay [17] and in assay [20] was “inactive” each time. Also, the Potency entry in assay [7], in assay [8], in assay [9], in assay [10], in [11] and in [12] was “inactive” in each case. In addition, the Potency entry in assay [13], in [14] and in assay [16] was “inactive” throughout. In [4], the Potency was 2.11 µM (active). The call in assay [6] and in [15] was inactive.

`Clc1cc(C(Cl)(Cl)Cl)cnc1Cl`: the Potency result in assay [1], in [2], in assay [3], in assay [4], in assay [18] and in [17] was “inactive” throughout. The Potency result in assay [20], in assay [7], in assay [8], in assay [9], in assay [10] and in assay [11] was “inactive” each time. In addition, the Potency entry in assay [12], in assay [13], in [14] and in [16] was “inactive” in each case. Also, in [6], the result was inactive.

In the case of `CCCCOC(=O)c1ccccc1C(=O)OCc1ccccc1`, the Potency result in assay [1], in assay [3], in [5], in assay [17], in assay [7] and in [8] was “inactive” in each case. Moreover, the Potency result in assay [9], in assay [11], in assay [12], in assay [13], in assay [14] and in assay [16] was “inactive” in each case. Further, the Potency result in assay [2] is “inactive and 19.3 µM (active)”; in assay [4], 6.1 µM (active) and 9.15 µM (active). Further, the result in [6] and in [15] was inactive.
